The values that follow come from PubChem BioAssay (NCATS).

Assay [1] can be described thus: NS1 protein of Zika virus - qHTS assay to identify small molecule inhibitors in human HEK 293 cells (AID 1347053). Also: nearly all actives have a fitted effect of over 55% in size. Conditions: HEK293 ZIKV MR766 infection, NS1 TR-FRET, 24 h; series mostly up to 46.1 µM. The method, boiled down:
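HEK 293 cells, seeded 20 h at 37 C, were pretreated with compound 1 h, then infected with ZIKV MR766 (MOI = 0.5) for 24 h. NS1 was read by TR-FRET with two anti-NS1 antibodies, normalized to uninfected and infected wells.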

The nature of assay [2]: qHTS of pediatric cancer cell lines to identify multiple opportunities for drug repurposing: Primary screen for TC32 cells (AID 1347089). Also: nearly all actives have a fitted effect of over 60% in size. Also: potency is read from the fitted curve at half-maximal effect. Conditions: TC32 Ewing sarcoma viability, CellTiter-Glo luminescence, 48 h; series mostly up to 45.8 µM. The essentials:
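Measured quantity: luminescence from CellTiter-Glo, reflecting metabolically active TC32 cells following 48 h of compound. Curves came straight from multi-point titrations, with 8 or 11 points in primary and 11 in confirmatory screening.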

Assay [3] can be described thus: qHTS of pediatric cancer cell lines to identify multiple opportunities for drug repurposing: Primary screen for SJ-GBM2 cells (AID 1347091). Also: potency is read from the fitted curve at half-maximal effect. Conditions: SJ-GBM2 viability, CellTiter-Glo luminescence, 48 h; series mostly up to 46 µM. The method, boiled down:
(§1)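 Cell viability, CellTiter-Glo luminescence; 500-1,000 cells/well, 8- or 11-point titration, 48 h compound exposure at 37 degrees C, 5% CO2. Controls: DMSO neutral, bortezomib 2.3 µM final as positive.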

A short description of assay [4]: qHTS of pediatric cancer cell lines to identify multiple opportunities for drug repurposing: Primary screen for A673 cells (AID 1347092). Also: potency is read from the fitted curve at half-maximal effect; nearly all actives have a fitted effect of over 45% in size. Conditions: A673 Ewing sarcoma viability, CellTiter-Glo ATP luminescence, 48 h; series mostly up to 46 µM. The essentials: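 Cells are plated, rested 5 h, dosed by pintool, incubated 48 h, then lysed with CellTiter-Glo and read by luminescence. DMSO is the neutral control; bortezomib at 2.3 uM final is the positive control.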

The nature of assay [5]: qHTS of pediatric cancer cell lines to identify multiple opportunities for drug repurposing: Primary screen for BT-37 cells (AID 1347094). Also: potency is read from the fitted curve at half-maximal effect. Conditions: BT-37 viability, CellTiter-Glo luminescence, 48 h; series mostly up to 57.3 µM. The essentials:
(§2)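 ATP-based luminescence (CellTiter-Glo) quantifies viability after a 48-hour exposure. Compounds are dosed across 8 or 11 final concentrations; DMSO and 2.3 µM bortezomib serve as controls.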

Assay [6] in a line: qHTS of pediatric cancer cell lines to identify multiple opportunities for drug repurposing: Primary screen for U-2 OS cells (AID 1347096). Also: nearly all actives have a fitted effect of over 50% in size. Also: potency is read from the fitted curve at half-maximal effect. The settings on record: U-2 OS viability, CellTiter-Glo luminescence, 48 h; series mostly up to 46 µM. The essentials:
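Cells (500-1,000/well) rested 5 h, then received compounds for 48 h; metabolically active cells were measured by CellTiter-Glo luminescence. Final concentrations spanned up to 46 µM (MIPE, 11-point) or 0.59 nM-46 µM (NPC, 8-point) in primary screens, 11-point in follow-ups.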

Assay [7] is described as follows: qHTS of pediatric cancer cell lines to identify multiple opportunities for drug repurposing: Primary screen for DAOY cells (AID 1347090). Also: nearly all actives have a fitted effect of over 55% in size. Also: potency is read from the fitted curve at half-maximal effect. Conditions: DAOY medulloblastoma viability, CellTiter-Glo luminescence, 48 h; series mostly up to 46 µM. The essentials: as §1
Assay [8] can be described thus: qHTS of pediatric cancer cell lines to identify multiple opportunities for drug repurposing: Primary screen for SK-N-MC cells (AID 1347093). Also: potency is read from the fitted curve at half-maximal effect. Conditions: SK-N-MC viability, CellTiter-Glo luminescence, 48 h; series mostly up to 46 µM. The essentials: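 Metabolically active cells were quantified by ATP-dependent luminescence (CellTiter-Glo, 15 min at room temperature) following 48 h treatment. Cells had been plated at 500-1,000 per well and settled for 5 h beforehand.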

Assay [9] can be described thus: qHTS of pediatric cancer cell lines to identify multiple opportunities for drug repurposing: Primary screen for NB-EBc1 cells (AID 1347095). Also: potency is read from the fitted curve at half-maximal effect. Conditions: NB-EBc1 neuroblastoma viability, CellTiter-Glo luminescence, 48 h; series mostly up to 46 µM. The method, boiled down: as §2

Inconclusive results are not listed. Activity calls are given as the source filed them. Calls follow the shape of the dose curve; as a rule, active = well fitted curve in the direction sought with a large enough effect; inconclusive = small, poorly fitted or top-dose-only effect, or another doubt; inactive = no such curve, though single readings can be large; an effect the other way counts as inactive or inconclusive. Numbered stars: 1 amine (or outer) side, 2 acyl side, 3 side chain; on linkers, the order of the positions; unused ones are H or OH. Bridge positions count the residues as written; N and C are the ends. Square brackets hold non-standard residues; d marks the D form. Peptide text beside a SMILES is read from it. I, II: the chains in the order shown. Actinocin(9to1) = Cc1c2oc3c(C)ccc(C(=O)[*:1])c3nc-2c(C(=O)[*:2])c(N)c1=O; NMeV = CN[C@H](C(=O)O)C(C)C; Sar = CNCC(=O)O

Turning to `O=c1[nH]c(=O)n([C@H]2C[C@H](O)[C@@H](CO)O2)cc1C(F)(F)F`, the Potency result in [1], in assay [3] and in assay [6] was “inactive” throughout. For the same compound, the Potency in assay [2] was 1050 nM (active); in assay [4] it was 1680 nM (active); in assay [5], 550 nM (active).
Take `Cc1c2oc3c(C)ccc(C(=O)N[C@@H]4C(=O)N[C@H](C(C)C)C(=O)N5CCC[C@H]5C(=O)N(C)CC(=O)N(C)[C@@H](C(C)C)C(=O)O[C@@H]4C)c3nc-2c(C(=O)N[C@@H]2C(=O)N[C@H](C(C)C)C(=O)N3CCC[C@H]3C(=O)N(C)CC(=O)N(C)[C@@H](C(C)C)C(=O)O[C@@H]2C)c(N)c1=O` (I: T[dV]P[Sar][NMeV] / II: T[dV]P[Sar][NMeV]; ester I:1-I:C, II:1-II:C; linker I:N-II:N via Actinocin(9to1)): the Potency result in [1] and in assay [9] was “inactive” each time. Also, the Potency in assay [2] was 14.9 nM (active); in [7], 21.1 nM (active); in assay [4], 4.2 nM (active); in assay [8], 2.7 nM (active); in assay [5], 2.8 nM (active); in [6], 42.2 nM (active).
Turning to `c1ccc(-c2ccc(C(c3ccccc3)n3ccnc3)cc2)cc1` (configuration not stated), the Potency entry in [1], in assay [2] and in assay [3] was “inactive” in each case.
On to `CN(C)CC/C=C1\c2ccccc2Sc2ccc(Cl)cc21`, for which the Potency entry in [1], in assay [2], in assay [7] and in assay [6] was “inactive” in each case.
As to `COc1c(C)c2c(c(O)c1C/C=C(\C)CCC(=O)O)C(=O)OC2`, the Potency result in assay [1] and in assay [6] was “inactive” throughout. Further, the Potency in assay [2] was 664 nM (active); in [8], 84.1 nM (active); in assay [5], 389 nM (active); in [9], 29900 nM (active).
In the case of `CC(C)=CCC1C(=O)N(c2ccccc2)N(c2ccccc2)C1=O`, the Potency entry in assay [1], in assay [2], in assay [7], in assay [5] and in [6] was “inactive” in each case. Besides, the Potency in assay [9] was 21100 nM (active).
As to `CCCCCCCCCCCCCCCC[N+](C)(C)CC`, the Potency in assay [7] is 13300 nM (active); in assay [3] it was 18800 nM (active); in assay [4], 1060 nM (active); in assay [8], 2660 nM (active); in [5], 13800 nM (active).
Consider `COc1cc(N)c(Cl)cc1C(=O)NC1CCN(CCCOc2ccc(F)cc2)CC1OC` (configuration not stated), for which the Potency entry in [1], in assay [2], in assay [7], in assay [5], in assay [9] and in [6] was “inactive” in each case.
As for `CCN(CC)CCOc1ccc(C(O)(Cc2ccc(Cl)cc2)c2ccc(C)cc2)cc1` (configuration not stated), the Potency in [8] was 21100 nM (active).
Consider `COc1ccc(/C=C/C(=O)c2ccc(OC)cc2OC)cc1`, for which the Potency result in [1], in [2] and in [6] was “inactive” each time.
As to `COc1cccc(CCc2ccccc2OCC(CN(C)C)OC(=O)CCC(=O)O)c1` (configuration not stated), the Potency entry in [1], in assay [2], in assay [7], in [5], in [9] and in assay [6] was “inactive” throughout.
On to `O=c1c(-c2ccccc2)c1-c1ccccc1`, for which the Potency in assay [7] is 21100 nM (active); in assay [4], 8410 nM (active); in [8] it was 6680 nM (active).
Regarding `COc1cccc2c1C(=O)c1c(O)c3c(c(O)c1C2=O)C[C@@](O)(C(C)=O)C[C@@H]3O[C@H]1C[C@H](N)[C@H](O)[C@H](C)O1`, the Potency entry in [1] was “inactive”. The Potency is 236 nM (active) in assay [2]; 1060 nM (active) in assay [7]; 266 nM (active) in [4]; 84.1 nM (active) in assay [8]; 110 nM (active) in assay [5]; 53.1 nM (active) in [9]. The Potency in assay [6] was 6680 nM (active).
For `Oc1c(I)cc(Cl)c2cccnc12`, the Potency in assay [3] is 18800 nM (active); in assay [4], 21100 nM (active).
